FAS-TE inh = FAS thioesterase (human) inhibition; P49327; recombinant FAS-TE, OMFH fluorogenic substrate, fluorescence endpoint; inhibition, % at 15 µM; actives 0.67% (n = 360,000); AID 602261;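 active = compounds whose normalised, plate-corrected inhibition of enzyme fluorescence in the single-dose primary screen is 50% or more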;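 note: 0% = DMSO with enzyme and 100% = substrate without enzyme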
NadD inh = NadD (S. aureus) enzyme inhibition. purified NadD enzyme, colorimetric absorbance read-out. inhibition, % at 20 µM. actives 0.78% (n = 360,000). AID 602399; in the data active = inhibition above about 26%
NRP1-CendR mod = modulators of CendR peptide binding to human neuropilin-1 | O14786 | FAM-RPARPAR peptide binding to NRP-1, fluorescence polarization | inhibition, % at 25 µM | actives 0.85% (n = 360,000);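 active = inhibition or corrected inhibition above about 18%, plus a signal ratio from 0.5 to 1.5, limit read from the data, passing the limit was not always enough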
Myeloid diff MLP = promotes myeloid progenitor differentiation. ER-HoxA9 myeloid progenitors, lysozyme-GFP differentiation, flow cytometry. calls only at 10 µM. actives 1% (n = 360,000). AID 624256;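 active = normalized GFP-positive differentiation at or above the plate's own cutoff, the solvent-only control mean plus 3 SD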;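 note: cells exposed to compound for four days before flow analysis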
CRFR2-BP antag = blocks CRF-induced signaling of the CRF-BP/CRF-R2 complex; HEK293 CRF-R2/CRF-BP, CRF-induced calcium fluorescence; inhibition, % at 11.8 µM; actives 0.59% (n = 350,000);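 active = inhibition of the ligand-induced calcium signal above about 50% at the single tested concentration, limit read from the data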
NadD conf = confirmation of Staphylococcus aureus NadD inhibitors. AID 624309. shares compounds with NadD inh. purified S. aureus NadD, colorimetric enzyme assay. inhibition, % at 20 µM. actives 13% (n = 2,000); in the data active = inhibition mostly above about 42%, no sharp cut-off; inactive = mostly below about 42%
* marks the source's active call; other numbers are inactive results; i = inactive; ? = inconclusive; · = no result given; + = active, no number. Compounds with a hit are over-represented: about 3.6% of the library has one in this group of screens.

SMILES	FAS-TE inh	NadD inh	NRP1-CendR mod	Myeloid diff MLP	CRFR2-BP antag	NadD conf
COc1cc(OC)cc(C2=Cc3ccccc3C(CC(=O)c3ccco3)N2c2ccc(-c3cccnc3)cc2)c1 (stereo not given)	20.2	34.9*	-5.4	i	·	36.2
COc1cc(OC)cc(-c2c(C#Cc3ccsc3)c3cc(-c4cccc5[nH]cc(C=O)c45)ccc3n2C)c1	13.9	45.8*	-36.1	i	-7.9	29.0
CCOC(=O)C1C2C=CC3(CN(c4ccccc4CC)C(=O)C13)O2 (stereo not given)	-10.1	-4.9	4.7	i	-1.5	·
COc1ccc(NC(=O)N(C)C[C@H]2Oc3ccc(NC(=O)c4ccncc4)cc3C(=O)N([C@H](C)CO)C[C@@H]2C)cc1	-10.9	39.5*	9.3	i	-6.3	41.4*
Cn1cnnc1Sc1cc(N2CCN(S(=O)(=O)c3ccc(Cl)c(Cl)c3)CC2)ccc1[N+](=O)[O-]	18.3	42.1*	-5.1	i	17.3	10.4
Cc1nc(Nc2ccc(Cl)c(Cl)c2)sc1C(/C=C/c1ccc2c(c1)OCO2)=NNc1ccc([N+](=O)[O-])cc1[N+](=O)[O-]	21.6	48.1*	-2.8	·	6.6	0.2
CCCCn1c(N)c(N(CC)C(=O)c2ccc(Cl)c(Cl)c2)c(=O)[nH]c1=O	-0.6	-2.3	4.3	i	-1.9	·
COc1cc(NCCCCCCN)c2ncccc2c1OC	16.8	51.2*	31.0*	i	5.4	22.5
COc1cccc2oc3cc(C#CC4(O)CCCCC4)ccc3c(=O)c12	-0.3	-17.7	4.8	i	-22.5	·
COCCCN1C(=O)C(CC(=O)NCc2ccco2)CC(C(=O)N(C)C)=C1C (stereo not given)	-10.6	-1.4	-2.9	i	-3.1	·
Cc1cc2[nH]c(=O)c(=O)[nH]c2cc1S(=O)(=O)N1CCN(c2cccc(C(F)(F)F)c2)CC1	10.6	30.9*	4.9	?	3.0	49.8*
COc1ccc(C2CC(c3ccccc3)=NN2C(=O)COC(=O)/C=C/c2ccc(O)c(OC)c2)cc1 (stereo not given)	14.2	46.0*	-1.2	i	-12.4	14.8
Cc1noc(/C=C/c2ccco2)c1S(=O)(=O)N1CCC(C(=O)N2c3ccccc3CC2C)CC1 (stereo not given)	39.7	38.5*	-44.2	i	40.3	6.0
Cc1cc2cc(CNC(=O)Nc3cccc(Cl)c3)ccc2n1C	-3.4	34.4*	23.5	i	-2.0	4.3
COc1ccc(-c2csc(/C(C#N)=C\c3ccc(O)c([N+](=O)[O-])c3)n2)cc1OC	-33.1	27.3*	-60.4	i	49.8	11.4
O=C(NC(=S)Nc1ccc(N2CCCC2)cc1)c1ccccc1[N+](=O)[O-]	-22.8	33.1*	5.4	i	-8.3	5.5
O=c1cc(-c2ccc(OCc3ccccc3)cc2)oc2cc(OCc3ccccc3)cc(OCc3ccccc3)c12	18.5	41.6*	-10.1	i	1.2	12.9
COC(=O)[C@@]1(C(C)C)N=C(c2cc(OC)c(OC)c(OC)c2)[C@]2(O1)C(=O)N(C)c1ccc(Br)cc12	7.1	-5.7	1.8	i	·	·
CC(=O)Nc1ccc(-c2nnn(CC(=O)c3ccc(F)cc3)n2)cc1Cl	0.2	-11.0	-34.9	i	1.4	·
CCOC(=O)c1ccc(NC(=S)Nc2ccc(Br)cc2N)cc1	-5.0	3.5	7.0	i	7.0	·
C=CCOC(=O)Nc1nc(CCNC(=O)OCc2ccccc2)c(C(=O)O)s1	·	·	-24.1	i	·	·
COc1cccc(CN(C)C[C@H]2OCc3cnnn3CCCC(=O)N([C@@H](C)CO)C[C@@H]2C)c1	-6.7	0.9	-8.8	i	-0.9	·
CCOc1ccccc1NC(=O)COC(=O)c1ccccc1SCC(=O)N1CCCC1	2.8	-2.1	-1.9	i	0.3	·
O=C(c1ccc2c(=O)n(Cc3ccco3)c(=S)[nH]c2c1)N1CCN(Cc2ccccc2)CC1	1.8	55.5*	-18.7	i	-12.6	36.5*
O=C1O[C@H]([C@@H](O)CO)C(O)=C1O	0.3	34.6*	1.9	i	9.6	2.1
FC(F)(F)c1cc(Cl)c2nc(-c3ccco3)c(Cc3ccccc3C(F)(F)F)n2c1	10.8	42.7*	-37.3	i	·	10.8
